The results in this text go back to PubChem BioAssay (EPA / NIEHS).

Structures are written as SMILES. Where “and” joins values, the source holds several entries; their conditions need not be identical. Equal values may be shown once. Results filed as inconclusive are left out. More than one record can exist for a structure, and the calls need not agree. Calls of active or inactive are those of the source. How the source made its calls, unless noted: active means hit-call score of the fitted dose curve at least 0.9, where 1 is the maximum; inactive means score below 0.9.

Read-out in assay [1]: Monocyte Chemoattractant Protein-1 (MCP1), CCL2 (gene 6347)
Nature of the assay: BSK_SAg_MCP1: BioMAP Diversity Plus: SAg Assay for Monocyte Chemoattractant Protein-1 (MCP1) Biomarker Activity (AID 2283090). Particulars: primary human HUVEC with PBMC; actives raise or lower the signal. In a few lines:
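MCP-1 levels in the endothelial–PBMC SAg co-culture were quantified by ELISA at 24 h post-dosing; both increases and decreases versus DMSO scored. Cytotoxicity monitored by SRB total protein in parallel cultures.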

Read-out in assay [2]: E-selectin (Homo sapiens) (UniProt P16581)
The experiment in a line: BSK_SAg_Eselectin: BioMAP Diversity Plus: SAg Assay for Eselectin Biomarker Activity (AID 2283091). Particulars: primary human HUVEC with PBMC; actives raise or lower the signal. Put shortly:
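Primary human endothelial cells and peripheral blood mononuclear cells were co-cultured and exposed to chemical for 24 hours. E-selectin levels were then quantified by ELISA, with bidirectional curve fitting normalised to DMSO controls.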

Read-out in assay [3]: Monokine induced gamma interferon (MIG), CXCL9 (gene 4283)
The experiment in a line: BSK_SAg_MIG: BioMAP Diversity Plus: SAg Assay for Monokine induced gamma interferon (MIG) Biomarker Activity (AID 2283092). Particulars: primary human HUVEC with PBMC; actives raise or lower the signal. In a few lines:
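ELISA readout of MIG/CXCL9; primary human umbilical vein endothelial cells co-cultured with peripheral blood mononuclear cells; 24 h post-dose; gain/loss fit vs DMSO baseline.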

A short description of assay [4]: BSK_SAg_PBMCCytotoxicity: PBMC Cytotoxicity Assessment in the BioMAP Diversity Plus: SAg Assay (AID 2283093).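 Further: PBMC viability measured as Alamar Blue reduction fluorescence at 546/580 nm; fitted both ways against DMSO so a hit may be loss or gain of signal.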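 On AC50: PBMC superantigen activated with SEB plus TSST-1 one hour after compound addition.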 Particulars: primary human HUVEC with PBMC. In a few lines:
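HUVEC/PBMC co-culture; PBMC exposed to chemical 1 h before SEB and TSST-1 activation (20 ng/mL each), incubated 90 h, then Alamar Blue 6 h, fluorescence 546/580 nm. Bidirectional fit versus DMSO baseline.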

Read-out in assay [5]: Interleukin-8 (IL8), CXCL8 (gene 3576)
Nature of the assay: BSK_SAg_IL8: BioMAP Diversity Plus: SAg Assay for Interleukin-8 (IL8) Biomarker Activity (AID 2283094). The settings on record: primary human HUVEC with PBMC; actives raise or lower the signal. In a few lines: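 Human umbilical vein endothelial cells co-cultured with PBMC, stimulated with superantigen; IL-8 measured by ELISA 24 h after chemical dosing. Bidirectional fitting versus DMSO; SRB staining in parallel cultures tracks cytotoxicity.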

Assay [6] in a line: BSK_SAg_Proliferation: Cell Proliferation Assessment in the BioMAP Diversity Plus: SAg Assay (AID 2283095). Particulars: primary human HUVEC with PBMC. Put shortly: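 Human umbilical vein endothelial cells co-cultured with PBMC; sulforhodamine B total-protein staining (0.1% SRB after 10% TCA fixation, absorbance 560 nm) at 96 h in sub-confluent culture. Fitted bidirectionally against DMSO.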

Assay [7] has as its target Cytochrome P450 2C19 (Homo sapiens) (UniProt P33261). Nature of the assay: NVS_ADME_hCYP2C19: NovaScreen (NVS) CYP450-related Enzyme Activity (ADME) Assay for human CYP2C19 (AID 2283113; active means hit-call score of the fitted dose curve at least 0.9, where 1 is the maximum;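 further: potency for inhibition seen as loss of fluorescent signal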). In a few lines:
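Chemicals first screened in duplicate at 10 uM against recombinant human enzyme produced in insect cells; confirmed actives then run as concentration series. Fluorogenic substrate turnover read by fluorescence after 1 h, normalised to acetonitrile.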

The nature of assay [8]: BSK_SAg_SRB: Viability Assessment in the BioMAP Diversity Plus: SAg Assay (AID 2283096).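 Further: cells read one day after compound addition; hits may be either gain or loss of signal compared with DMSO.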 The settings on record: primary human HUVEC with PBMC. Put shortly: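 Human umbilical vein endothelial cells co-cultured with PBMC, read 24 h after compound dosing. Total protein measured by sulforhodamine B staining (0.1% SRB after 10% TCA fixation, absorbance 560 nm); bidirectional fit versus DMSO baseline.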

Assay [9] has as its target human CYP19A1, CYP19A1 (gene 1588) (UniProt P11511). Nature of the assay: NVS_ADME_hCYP19A1: NovaScreen (NVS) CYP450-related Enzyme Activity (ADME) Assay for human CYP19A1 (AID 2283098; active means hit-call score of the fitted dose curve at least 0.9, where 1 is the maximum). In a few lines: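 Recombinant enzyme in a cell-free format, read 0.5 h after dosing by fluorescence from a fluorogenic substrate. Loss of signal was fitted against acetonitrile as baseline. Primary screen in duplicate at 10 uM, actives then tested in concentration series.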

For assay [10], the target named is human CYP2A6, CYP2A6 (gene 1548) (UniProt P11509). Nature of the assay: NVS_ADME_hCYP2A6: NovaScreen (NVS) CYP450-related Enzyme Activity (ADME) Assay for human CYP2A6 (AID 2283099; active means hit-call score of the fitted dose curve at least 0.9, where 1 is the maximum). In a few lines:
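Recombinant human CYP2A6 from insect cells was incubated with chemical for 0.5 h and activity read by fluorescence. Single-concentration duplicates at 10 uM preceded concentration-response testing to 20 uM, with activity referenced to acetonitrile.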

Assay [11] concerns the target human CYP1A1, CYP1A1 (gene 1543) (UniProt P04798). The experiment in a line: NVS_ADME_hCYP1A1: NovaScreen (NVS) CYP450-related Enzyme Activity (ADME) Assay for human CYP1A1 (AID 2283100; active means hit-call score of the fitted dose curve at least 0.9, where 1 is the maximum). In a few lines: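 Compounds first went through duplicate single-concentration testing at 10 uM against purified CYP1A1. Those passing a threshold such as 30% inhibition entered singleton dose-response, highest concentration 20 uM. Signal was fluorescence measured after 1 hour.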

Assay [12] has as its target human CYP2B6, CYP2B6 (gene 1555) (UniProt P20813). The experiment in a line: NVS_ADME_hCYP2B6: NovaScreen (NVS) CYP450-related Enzyme Activity (ADME) Assay for human CYP2B6 (AID 2283101; active means hit-call score of the fitted dose curve at least 0.9, where 1 is the maximum). In a few lines:
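Fluorescence-based enzyme activity of recombinant human CYP2B6, measured 1 h post-dose against acetonitrile vehicle baseline. Screened at a single concentration of 10 uM in duplicate before concentration-response follow-up.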

In assay [13] the target is human CYP1A2, CYP1A2 (gene 1544) (UniProt P05177). The experiment in a line: NVS_ADME_hCYP1A2: NovaScreen (NVS) CYP450-related Enzyme Activity (ADME) Assay for human CYP1A2 (AID 2283102; active means hit-call score of the fitted dose curve at least 0.9, where 1 is the maximum;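 on AC50: potency for inhibition since loss of fluorescence marks reduced CYP1A2 activity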). In a few lines:
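Compounds were tested at 10 uM in duplicate against recombinant CYP1A2 produced in insect cells. Enzyme activity was measured by fluorescence 0.5 h after dosing, with loss of signal versus acetonitrile control. Active compounds were re-tested in concentration series.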

Assay [14] deals with Cytochrome P450 2C18 (Homo sapiens) (UniProt P33260). Nature of the assay: NVS_ADME_hCYP2C18: NovaScreen (NVS) CYP450-related Enzyme Activity (ADME) Assay for human CYP2C18 (AID 2283103). In a few lines:
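Cell-free recombinant human CYP2C18 with fluorogenic substrate; fluorescence intensity read 0.5 h after dosing. Single-point screen at 10 uM in duplicate, then concentration-response up to 20 uM; loss of signal fitted against acetonitrile baseline.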

In assay [15] the target is human CYP2C8, CYP2C8 (gene 1558) (UniProt P10632). The experiment in a line: NVS_ADME_hCYP2C8: NovaScreen (NVS) CYP450-related Enzyme Activity (ADME) Assay for human CYP2C8 (AID 2283104). Put shortly:
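Recombinant human CYP2C8 with fluorogenic substrate, 0.5 h, fluorescence intensity; signal loss fitted versus acetonitrile. Screened in duplicate at 10 uM, then actives run in concentration-response up to 20 uM.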

The target of assay [16] is human CYP2J2, CYP2J2 (gene 1573) (UniProt P51589). Nature of the assay: NVS_ADME_hCYP2J2: NovaScreen (NVS) CYP450-related Enzyme Activity (ADME) Assay for human CYP2J2 (AID 2283106; active means hit-call score of the fitted dose curve at least 0.9, where 1 is the maximum). Put shortly: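 Cell-free assay of recombinant CYP2J2 with a fluorogenic substrate, read 1 h after dosing; loss of signal versus acetonitrile. Primary screen at 10 uM in duplicate, then concentration-response up to 20 uM for chemicals passing threshold (e.g., 30% inhibition).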
Sequence of human CYP2J2, CYP2J2 (gene 1573) (P51589 whole entry, looked up): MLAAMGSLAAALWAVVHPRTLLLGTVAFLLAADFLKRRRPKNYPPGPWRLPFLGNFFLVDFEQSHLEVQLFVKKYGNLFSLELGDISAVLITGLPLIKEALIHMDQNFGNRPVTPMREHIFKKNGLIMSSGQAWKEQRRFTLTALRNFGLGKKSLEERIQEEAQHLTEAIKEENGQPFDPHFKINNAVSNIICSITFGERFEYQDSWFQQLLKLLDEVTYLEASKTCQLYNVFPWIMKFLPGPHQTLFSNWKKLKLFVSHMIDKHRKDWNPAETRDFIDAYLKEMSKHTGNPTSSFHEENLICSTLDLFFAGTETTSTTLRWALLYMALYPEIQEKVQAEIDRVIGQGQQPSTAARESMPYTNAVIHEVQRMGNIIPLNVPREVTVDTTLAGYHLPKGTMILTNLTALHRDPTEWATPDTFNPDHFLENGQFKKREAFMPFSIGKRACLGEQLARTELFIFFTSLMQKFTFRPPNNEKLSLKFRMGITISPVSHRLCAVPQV

In assay [17] the target is human CYP2D6, CYP2D6 (gene 1565) (UniProt P10635). The experiment in a line: NVS_ADME_hCYP2D6: NovaScreen (NVS) CYP450-related Enzyme Activity (ADME) Assay for human CYP2D6 (AID 2283107; active means hit-call score of the fitted dose curve at least 0.9, where 1 is the maximum). In a few lines: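 Compounds were first tested in duplicate at 10 uM against recombinant enzyme produced in insect cells, with substrate turnover measured by fluorescence after 1 hour. Decreased signal, referenced to acetonitrile vehicle, was taken as reduced enzyme activity. Active chemicals went on to concentration-response testing.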
Sequence of human CYP2D6, CYP2D6 (gene 1565) (P10635 whole entry, looked up): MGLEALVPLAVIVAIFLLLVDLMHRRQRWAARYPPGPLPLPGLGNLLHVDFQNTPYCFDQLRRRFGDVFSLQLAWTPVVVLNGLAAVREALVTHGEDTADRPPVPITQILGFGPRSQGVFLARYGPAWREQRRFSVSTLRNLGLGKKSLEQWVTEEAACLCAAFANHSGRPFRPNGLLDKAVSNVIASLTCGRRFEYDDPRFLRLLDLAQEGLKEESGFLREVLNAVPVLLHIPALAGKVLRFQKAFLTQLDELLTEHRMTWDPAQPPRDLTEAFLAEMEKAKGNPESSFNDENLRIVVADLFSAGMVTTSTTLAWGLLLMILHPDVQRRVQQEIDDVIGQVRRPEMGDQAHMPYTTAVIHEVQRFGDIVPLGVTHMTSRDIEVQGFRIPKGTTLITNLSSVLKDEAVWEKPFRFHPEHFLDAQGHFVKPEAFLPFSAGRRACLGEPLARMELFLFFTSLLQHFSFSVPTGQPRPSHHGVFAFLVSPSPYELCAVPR

The target in assay [18] is human CYP2C9, CYP2C9 (gene 1559) (UniProt P11712). The experiment in a line: NVS_ADME_hCYP2C9: NovaScreen (NVS) CYP450-related Enzyme Activity (ADME) Assay for human CYP2C9 (AID 2283108; active means hit-call score of the fitted dose curve at least 0.9, where 1 is the maximum). Put shortly: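 Recombinant human CYP2C9 expressed in SF9 cells, fluorogenic substrate, fluorescence read 0.75 h after dosing. Chemicals first run in duplicate at 10 uM, with actives followed in concentration series; loss of signal versus acetonitrile baseline.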
Sequence of human CYP2C9, CYP2C9 (gene 1559) (P11712 whole entry, looked up): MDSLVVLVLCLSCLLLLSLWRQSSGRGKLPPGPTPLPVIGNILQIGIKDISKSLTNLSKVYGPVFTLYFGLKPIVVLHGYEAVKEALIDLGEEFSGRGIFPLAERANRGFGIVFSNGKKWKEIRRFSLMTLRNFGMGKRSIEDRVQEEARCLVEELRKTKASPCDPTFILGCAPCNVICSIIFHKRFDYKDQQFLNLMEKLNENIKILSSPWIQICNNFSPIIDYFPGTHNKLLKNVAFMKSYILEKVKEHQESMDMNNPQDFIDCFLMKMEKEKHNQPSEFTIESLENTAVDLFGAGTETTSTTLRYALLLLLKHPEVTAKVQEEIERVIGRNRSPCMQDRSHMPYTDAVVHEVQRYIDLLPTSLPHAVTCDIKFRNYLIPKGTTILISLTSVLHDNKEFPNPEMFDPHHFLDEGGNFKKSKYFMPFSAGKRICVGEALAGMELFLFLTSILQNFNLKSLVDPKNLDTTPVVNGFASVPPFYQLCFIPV

For assay [19], the target named is Cytochrome P450 3A4 (Homo sapiens) (UniProt P08684). Nature of the assay: NVS_ADME_hCYP3A4: NovaScreen (NVS) CYP450-related Enzyme Activity (ADME) Assay for human CYP3A4 (AID 2283110; active means hit-call score of the fitted dose curve at least 0.9, where 1 is the maximum). Put shortly:
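Cell-free recombinant enzyme expressed in insect cells; fluorescent substrate turnover read after 0.33 h, acetonitrile as negative control. Primary screen in duplicate at 10 uM, actives then tested in concentration series.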

Sequence of E-selectin (Homo sapiens) (P16581 whole entry, looked up): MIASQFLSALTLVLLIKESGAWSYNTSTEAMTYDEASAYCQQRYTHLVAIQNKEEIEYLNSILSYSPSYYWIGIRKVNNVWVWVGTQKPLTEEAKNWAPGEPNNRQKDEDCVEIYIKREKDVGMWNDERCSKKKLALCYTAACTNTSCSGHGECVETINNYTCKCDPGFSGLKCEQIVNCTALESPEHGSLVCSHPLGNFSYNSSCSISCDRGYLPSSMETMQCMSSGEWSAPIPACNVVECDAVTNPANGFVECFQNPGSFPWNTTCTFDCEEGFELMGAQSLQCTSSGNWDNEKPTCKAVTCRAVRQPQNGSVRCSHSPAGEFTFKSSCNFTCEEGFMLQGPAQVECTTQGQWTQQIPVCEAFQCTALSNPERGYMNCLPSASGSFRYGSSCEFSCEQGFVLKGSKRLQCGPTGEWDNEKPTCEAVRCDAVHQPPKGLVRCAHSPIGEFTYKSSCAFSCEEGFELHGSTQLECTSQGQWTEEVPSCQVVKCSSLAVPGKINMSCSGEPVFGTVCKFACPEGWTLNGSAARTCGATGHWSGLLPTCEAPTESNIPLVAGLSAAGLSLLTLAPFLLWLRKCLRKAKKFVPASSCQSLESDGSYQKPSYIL
Sequence of human CYP2B6, CYP2B6 (gene 1555) (P20813 whole entry, looked up): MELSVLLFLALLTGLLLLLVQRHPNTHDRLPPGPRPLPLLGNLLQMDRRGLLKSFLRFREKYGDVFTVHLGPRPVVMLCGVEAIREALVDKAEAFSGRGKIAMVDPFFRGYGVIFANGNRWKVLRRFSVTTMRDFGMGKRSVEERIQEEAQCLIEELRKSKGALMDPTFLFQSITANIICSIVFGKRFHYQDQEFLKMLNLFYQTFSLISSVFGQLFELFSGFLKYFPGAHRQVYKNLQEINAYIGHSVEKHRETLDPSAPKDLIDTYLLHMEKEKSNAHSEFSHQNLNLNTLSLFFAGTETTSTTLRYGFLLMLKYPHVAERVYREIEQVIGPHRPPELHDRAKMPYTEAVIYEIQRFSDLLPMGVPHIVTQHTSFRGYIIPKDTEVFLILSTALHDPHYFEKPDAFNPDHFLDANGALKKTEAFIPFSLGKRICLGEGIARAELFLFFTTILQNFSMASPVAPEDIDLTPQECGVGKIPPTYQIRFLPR
Sequence of human CYP2A6, CYP2A6 (gene 1548) (P11509 whole entry, looked up): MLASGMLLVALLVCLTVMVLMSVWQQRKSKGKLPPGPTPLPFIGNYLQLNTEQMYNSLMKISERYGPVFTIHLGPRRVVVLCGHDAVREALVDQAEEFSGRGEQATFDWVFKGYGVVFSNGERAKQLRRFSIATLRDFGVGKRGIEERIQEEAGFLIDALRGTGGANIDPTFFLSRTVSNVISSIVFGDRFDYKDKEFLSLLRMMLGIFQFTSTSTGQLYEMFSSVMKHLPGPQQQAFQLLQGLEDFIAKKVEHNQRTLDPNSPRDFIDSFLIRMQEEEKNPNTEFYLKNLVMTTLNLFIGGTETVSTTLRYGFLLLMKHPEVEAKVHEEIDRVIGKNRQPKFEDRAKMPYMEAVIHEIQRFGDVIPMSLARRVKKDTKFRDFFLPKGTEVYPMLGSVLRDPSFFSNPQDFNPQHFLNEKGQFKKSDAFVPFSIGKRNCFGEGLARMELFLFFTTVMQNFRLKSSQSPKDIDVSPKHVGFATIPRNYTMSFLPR
Sequence of human CYP1A1, CYP1A1 (gene 1543) (P04798 whole entry, looked up): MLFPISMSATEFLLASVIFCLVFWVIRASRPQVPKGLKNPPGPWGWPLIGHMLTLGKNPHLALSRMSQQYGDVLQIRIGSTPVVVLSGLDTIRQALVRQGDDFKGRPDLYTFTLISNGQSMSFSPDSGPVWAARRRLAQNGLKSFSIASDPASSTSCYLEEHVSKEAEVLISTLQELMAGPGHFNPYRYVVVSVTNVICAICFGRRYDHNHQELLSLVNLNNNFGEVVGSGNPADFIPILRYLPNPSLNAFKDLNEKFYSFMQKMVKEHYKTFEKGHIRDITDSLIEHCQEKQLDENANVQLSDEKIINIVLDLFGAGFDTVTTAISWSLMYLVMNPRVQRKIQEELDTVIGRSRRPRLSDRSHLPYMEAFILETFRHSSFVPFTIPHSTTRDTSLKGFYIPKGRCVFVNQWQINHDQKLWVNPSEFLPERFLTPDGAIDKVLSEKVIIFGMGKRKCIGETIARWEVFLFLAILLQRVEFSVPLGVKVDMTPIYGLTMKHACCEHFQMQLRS
Sequence of Cytochrome P450 2C18 (Homo sapiens) (P33260 whole entry, looked up): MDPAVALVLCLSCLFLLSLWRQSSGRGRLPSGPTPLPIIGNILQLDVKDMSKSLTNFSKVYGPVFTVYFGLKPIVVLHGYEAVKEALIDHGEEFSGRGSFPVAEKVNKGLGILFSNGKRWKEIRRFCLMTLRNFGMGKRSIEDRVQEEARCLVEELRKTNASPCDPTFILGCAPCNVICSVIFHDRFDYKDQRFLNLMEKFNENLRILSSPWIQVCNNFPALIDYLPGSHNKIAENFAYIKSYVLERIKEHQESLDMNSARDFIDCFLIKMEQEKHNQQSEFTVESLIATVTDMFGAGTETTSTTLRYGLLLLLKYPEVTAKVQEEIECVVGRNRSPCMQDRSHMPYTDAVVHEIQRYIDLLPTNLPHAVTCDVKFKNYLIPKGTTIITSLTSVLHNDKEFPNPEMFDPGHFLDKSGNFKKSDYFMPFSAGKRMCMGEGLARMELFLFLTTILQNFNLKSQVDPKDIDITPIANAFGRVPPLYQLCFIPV
Sequence of Cytochrome P450 3A4 (Homo sapiens) (P08684 whole entry, looked up): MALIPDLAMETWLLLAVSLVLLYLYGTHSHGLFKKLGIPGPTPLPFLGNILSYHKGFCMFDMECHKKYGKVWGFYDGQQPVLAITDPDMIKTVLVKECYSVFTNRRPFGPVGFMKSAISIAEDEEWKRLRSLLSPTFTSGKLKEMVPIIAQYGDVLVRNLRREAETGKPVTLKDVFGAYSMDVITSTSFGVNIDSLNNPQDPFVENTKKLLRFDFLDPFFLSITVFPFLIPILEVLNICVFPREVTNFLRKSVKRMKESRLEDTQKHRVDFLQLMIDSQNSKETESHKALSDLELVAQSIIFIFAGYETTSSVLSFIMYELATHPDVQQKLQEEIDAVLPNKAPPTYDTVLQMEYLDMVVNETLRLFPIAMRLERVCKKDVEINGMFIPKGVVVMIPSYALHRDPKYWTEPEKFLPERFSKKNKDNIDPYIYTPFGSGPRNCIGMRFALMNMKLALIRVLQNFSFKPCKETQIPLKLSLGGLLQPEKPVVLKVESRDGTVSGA

For the compound `Cc1cc(Cl)ccc1OCC(=O)O`, the result in assay [1], in [2], in assay [3], in assay [4], in assay [5] and in assay [6] was inactive.

Consider `Cc1c(F)c(F)c(COC(=O)C2C(/C=C(\Cl)C(F)(F)F)C2(C)C)c(F)c1F` (stereo unspecified), for which the result in assay [1], in assay [3], in assay [4] and in assay [5] was inactive. The AC50 in assay [2] was 12500 nM (active); in assay [6], 26600 nM (active).

Turning to `COC(=O)C(C)Oc1ccc(Oc2ccc(Cl)cc2Cl)cc1` (stereo unspecified), the AC50 is 20000 nM (active) in assay [1]; 10 µM (active) and 14.1 µM (active) and 7.91 µM (active) in assay [7]. Besides, the outcome in assay [1], in assay [2], in assay [3], in assay [4], in assay [5] and in [6] was inactive.

Turning to `CCOC(=O)CC(SP(=S)(OC)OC)C(=O)OCC` (stereo unspecified), the outcome in assay [1], in [2], in assay [3], in [4], in assay [5] and in [6] was inactive. The outcome in assay [8], in assay [9] and in assay [15] was inactive. The AC50 in [10] was 1980 nM (active); in assay [11] it was 2870 nM (active); in [12] it was 899 nM (active); in [13] it was 837 nM (active); in assay [14] it was 459 nM (active); in assay [16], 369 nM (active). In addition, the concentration at half-maximal activity (AC50) was 4680 nM (active) in assay [17], 752 nM (active) in assay [18] and 32 nM (active) in assay [7].

As to `C=CC1(C)OC(=O)N(c2cc(Cl)cc(Cl)c2)C1=O` (stereo unspecified), the outcome in [1], in [2], in [3], in [4], in [5] and in [6] was inactive. For the same compound, the result in assay [11], in [13] and in assay [19] was inactive. The half-maximal activity concentration (AC50) in assay [12] was 6.73 µM (active) and 5.83 µM (active); in assay [7] it was 5.01 µM (active) and 10 µM (active) and 1.87 µM (active).

For `CN(C)C(=S)SSC(=S)N(C)C`, the half-maximal activity concentration (AC50) in assay [1] was 28700 nM (active); in assay [2] it was 24800 nM (active); in assay [3] it was 36600 nM (active); in assay [4] it was 3870 nM (active); in assay [5], 18600 nM (active); in assay [14], 2260 nM (active). For the same compound, the AC50 in assay [16] was 6560 nM (active); in assay [17], 2150 nM (active); in assay [18], 1920 nM (active); in assay [7], 780 nM (active). Besides, the compound was called inactive in assay [10] and in assay [19].
